Laboratory results from the supplement of paper PMC6555819.

Tested on: VDR:RXRa (NR concentration 270 nM, RXRa partner concentration 90 nM)
Test: PBM binding z-score (relative to random genomic background probes); higher = stronger binding; sequences stand for … in GC…GCGATTGACAGCGTAGAATGAAGG
Experimental: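 Protein-binding microarray (Agilent 4x180K custom design, double-stranded 60-nt probes: 5' GC cap, 34-nt variable region, 24-nt constant primer region; full probe sequence given). Purified or IVT nuclear receptor:RXRα heterodimers (3:1 NR:RXRα, mostly 270:90 nM) or homodimers were incubated for 1 h in PBS with 2% milk and no ligand, then detected with Alexa488 antibodies. Fluorescence from o1-orientation probes (~5 replicates averaged) was converted to z-scores against 500 random hg19 background probes. Variable regions are seed direct-repeat (DR0–DR5) sites, all their single-nucleotide variants and half-site ablations.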

Point of comparison: TCGAGTAGGTTACGCGGGCATTCAGGGATGAAGA, PBM binding z-score -0.157. Against it:
- CGAACTAGGTCAAAGGACAGTTAAAGGCGACGTA — higher, 1.52
- CCGAGTAGGTTACGAGGGAGCATTCAGTGCGAAT — higher, 1.11
- CCGACTGGGGCAAAGGTCACCATACTCAGTACGA — higher, 4.7
- TAGCCTAGGTCATGGGCCTGTATACCACGCGAAC — higher, 1.98
- ATATATAGGTTAGGGTCATTCAGAAAGTAGGGAA — higher, 4.75
- CAAACTAGGTCAAGAGGTCAAACTCCGCTTCCCG — higher, 6.49
- GATACAGGGTCAGCTTGAGGCCAGAGTATGGAAA — higher, 3.33
- CCGAGTAGGTTACGGGGGGGCATTCAGTGCGAAT — higher, 5.49
- CGAACTCGGTCACCAGGACAGTGAAGAGGTTGGA — higher, 1.87
- CGTCCAAGGGCAGCAGGTCAGTGAAAGCGACGTG — higher, 0.17
- TCGAGCAGGTTACGGGGGCATTCAGGGATGAAGA — higher, 3.86
- CCTACTGGGCCACGTAAGGTCATTGATTCAGTGA — higher, 3.69
- TAGCCTCGGTCATTGGGCCAGTATAGTACGCATC — lower, -0.539
- CAAACTAGGTCACAGAGGGCAAAGTCCGTGCGTA — higher, 7.09
- CCTACTGGGCGAAGGTCATTGATCAGTCAAAGCA — higher, 2.18
- CCTTACGGGTCACTGACAGGTCATAGCATTTGGA — higher, 5.38
- CGAACTAGGTTAAAGGACAGTGAAAGGCGACGTA — lower, -0.216
- ATACGTAGGTTAGGGTCATTCAGAAAGTAGGGAA — higher, 4.37
- CCTTACGGGTCACTCCAGGTTCTAGCATCGGAGT — higher, 3.59
- TCGAGTAGGTTACGGGGGGATTCAGGGATGAAGA — higher, 3.28
- CGAACTAGATCAAAGGACAGTGAAAGGCGACGTA — lower, -0.333
- CCGACTAGGTTACGAGGGGGCATTCAGTGCGAAT — higher, 4.96
- ATCGAAAGGTCGCAGGTGAGTATACCCACCCGAA — higher, 3.2
- TCGAGTAGGTTAGGGGGGCATTCAGGGATGAAGA — higher, 3.91
- CCTACTGGGCCAAGGTCATTGACCAGTCAAAGCA — higher, 3.38
- CTAACTAGGTCAAGGTCAAAGTCGGTTTGTGCCA — higher, 5.07
- ATCTCTAGGTAAAGTTCATTGAAAGATCGATAGA — higher, 3.08
- CGAACTATGTCAAGGACAGTGAATCTCCGCACGC — lower, -0.248
- TCTGCTGGGTCAACGATGGTCAGCTAATCTGCTA — higher, 1.62
- CCTAGTGGGCCAAAGGTCATTGATTCCAATGCTC — higher, 4.68
- TAGCCTAGGTCATGCGGGCCAGCATAGTGTCGGC — higher, 2.7
- TCTCGGAGGACACGAAAGGTCTGAGCTCGACATC — higher, 0.182
- CCGAGTAGGTTACGAAGGGGCATTCAGTGCGAAT — higher, 3.08
- CGAACTAGGTCACCACGACAGTGAAGAGGTTGGA — higher, 2.04
- CTATGTAGGTTAAGGGGGTAATTCAGTTTGAAAG — higher, 3.5
- CAAGCTAGGTCAAAGGTCAAAGTCGAGCCAACCA — higher, 6.9
- ATCGAAAGGTCGTGAGGTGAGTTTACAGAAAGGC — higher, 4.49
- CTATGTAGGTTAAGGGGGTCATTCATTTTGAAAG — higher, 7.08
- TCTTGTAGATCAAAGCTTAAGAAAGCCGAAGCCT — higher, -0.115
